# From PubChem
# Sampled rows, rich in hits. Any-hit rate of the full collection: about 7.5%.
# Luc counter: counter-screen: inhibitors of Kinase-Glo firefly luciferase | Q27757 | Kinase-Glo luciferase, ATP luminescence, 8 min | Potency, µM (top dose mostly 38.3 µM), without a hit: top-dose activity change, negative = inhibition, usual class: inhibitors | 0.28% of 200,000 active; note: % is set by controls: 0 for no effect and ±100 for the full control effect; nearly all actives have a fitted effect of over 60% in size
#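 Luminescence was the read-out, taken after 8-minute incubation at ambient temperature. Luciferase turned over luciferin with 10 uM ATP in imidazole pH 7.2 buffer containing KCl, MgCl2, Tween 20 and BSA.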
# SMN2 splice up: SMN2 splice variant enhancement; 2.8% of 210,000 active; HEK293 SMN2-luciferase splicing reporter, luminescence, 30-36 h; Potency, µM (titrated, usually from 46.1 µM), for inactives: at the top dose activity change, positive = activation, hits mostly activators; AID 1458; note: % of control where 0% means no effect; nearly all actives have a fitted effect of over 55% in size
#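 HEK293 cells carry an SMN2 minigene-luciferase reporter in which exon 7 inclusion puts luciferase in frame. Cells were seeded at 2000 cells/well, attached for 10-12 hours, then exposed to compounds for 30-36 hours at 37C before ONE-Glo luminescence.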
# FLuc counter: inhibits or activates purified firefly luciferase, miR-21 counter-screen; 6.9% of 360,000 active; P08659; AID 588342; purified FLuc, Km substrates, luminescence inhibition; Potency, µM (series often up to 57.5 µM), for the others: at the top dose activity change, negative = inhibition, most hits filed as inhibitors;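 note: plate controls were vehicle for no effect and reference inhibitor for full effect; nearly all actives have a fitted effect of over 55% in size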
# Target sequence (P08659 whole entry, looked up): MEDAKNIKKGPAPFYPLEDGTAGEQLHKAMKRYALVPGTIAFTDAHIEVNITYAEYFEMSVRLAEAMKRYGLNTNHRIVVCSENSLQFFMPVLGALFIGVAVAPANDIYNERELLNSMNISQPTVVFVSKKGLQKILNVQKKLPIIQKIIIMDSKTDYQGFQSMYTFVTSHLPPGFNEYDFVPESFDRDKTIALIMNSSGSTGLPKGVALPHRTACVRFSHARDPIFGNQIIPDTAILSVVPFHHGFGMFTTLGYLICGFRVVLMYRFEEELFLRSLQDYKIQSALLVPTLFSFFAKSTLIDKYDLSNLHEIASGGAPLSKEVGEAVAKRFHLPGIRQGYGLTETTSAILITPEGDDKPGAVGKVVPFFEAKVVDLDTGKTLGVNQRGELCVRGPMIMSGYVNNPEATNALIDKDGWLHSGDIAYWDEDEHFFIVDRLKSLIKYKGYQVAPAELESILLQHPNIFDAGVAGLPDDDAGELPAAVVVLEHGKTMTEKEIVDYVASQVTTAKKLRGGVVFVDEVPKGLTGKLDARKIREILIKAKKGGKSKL
#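 Purified P. pyralis luciferase (10nM final) with 10uM D-luciferin and 10uM ATP (Km levels) in 50mM Tris acetate pH 7.5, 10mM Mg acetate, 0.01% Tween-20, 0.05% BSA; qHTS 6-point titration, ~60 µM downward; luminescence read.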
# Rab9 promoter act: Rab9 promoter activation | Huh7 Rab9 promoter-luciferase reporter, luminescence, 24 h | Potency, µM (titrated, usually from 9.22 µM), for inactives: at the highest dose activation, negative = inhibition, usual class: activators | 2.8% of 320,000 active | AID 485297; note: % of control where 0% means no effect; nearly all actives have a fitted effect of over 60% in size
#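 Cells were plated at 1500 per well in reduced-serum medium with 10% FBS and left 2 h. Compound in DMSO was then added for 24 h at 37 °C. Reporter signal was read by luminescence after 10 min with luciferase detection reagent.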
# ELG1 genotoxic: genotoxicity induction in ELG1-luciferase HEK293T cells; HEK293T ELG1-luciferase reporter, luminescence, 16 h; Potency, µM (series often up to 46 µM), without a hit: at the top dose activity change, positive = activation, actives largely listed as activators; 1.3% of 330,000 active; note: % of control where 0% means no effect; nearly all actives have a fitted effect of over 60% in size
#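 Screening used a luciferase reporter fused to human ELG1 in HEK293T cells. Luminescence was read on a CCD plate imager after 16 hr exposure and 30 min ONE-Glo incubation.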
# NPC1 promoter act: activators of NPC1 promoter; 2.4% of 320,000 active; Huh7 NPC1 promoter luciferase reporter, 24 h; AID 485313; Potency, µM (highest dose often 9.22 µM), without a hit: top-dose activation, most hits filed as activators; note: % of control where 0% means no effect; nearly all actives have a fitted effect of over 60% in size
#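 NPC1 promoter–luciferase Huh7 cells; 24 h compound; luminescence.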
# The depositor's hits bear a star; ? = inconclusive; · = no result given; [ ] = remark or other dose. Calls come from the whole dose curve; as a rule, active = well fitted curve in the direction sought with a large enough effect; inconclusive = small, poorly fitted or top-dose-only effect, or another doubt; inactive = no such curve, though single readings can be large; an effect the other way counts as inactive or inconclusive. Potency is the fitted concentration of half-maximal effect.
SMILES,Luc counter,SMN2 splice up,FLuc counter,Rab9 promoter act,ELG1 genotoxic,NPC1 promoter act
c1ccc(Cc2nnc3sc(-c4ccc5c(c4)OCCO5)nn23)cc1,1%,4%,13µM*,?,?,9%
COCCNC(=O)c1ccc(Cn2c(SCC(=O)NC(C)C)nc3ccccc3c2=O)cc1,·,·,-1%,·,·,·
Cc1cccc(-c2nc(CSCC(=O)N3CCN(c4ccccc4)CC3)c(C)o2)c1,·,-39%,-17%,·,·,·
COc1ccc(/C=N/Nc2cc(N(C)C)nc(N(C)C)n2)cc1,1%,-9%,15µM*,-4%,-8%,3%
CCOc1ccc(NC(=O)CN(C)C(=O)c2cccc3ccccc23)cc1OCC,·,·,3%,-5%,0%,-3%
O=c1c(Br)c(N2CCCCC2)cnn1-c1ccccc1,0%,·,15µM*,2µM*,?,3.5µM*
CN(C)/C=N/C(=S)Nc1cc(Cl)cc(Cl)c1,2%,0%,2%,-3%[1.84 µM],-1%,-1%
COc1cc(/C=N/NC(=O)c2cc(-c3ccccc3)n[nH]2)ccc1O,-3%,·,·,·,·,·
CCN(CC)c1ccc(NC(=O)Nc2cccc(C(C)=O)c2)cc1,-2%,16%,1.7µM*,·,·,·
Cc1cc(C)nc(SCC(=O)N/N=C/c2cc(C)n(-c3ccccc3C)c2C)n1,-2%,-14%,17µM*,-1%,-1%,0%
O=C(Nc1cccc(-c2nc3ccccc3[nH]2)c1)c1ccccn1,·,·,13µM*,16%,-19%,14%
Cc1cc(-c2cccc([N+](=O)[O-])c2)nc2ccc3ccccc3c12,2%,-14%,2.7µM*,?,9%,?
Cc1ccccc1OCC(=O)Nc1ccccc1OCc1cc(=O)n2ccccc2n1,·,·,11µM*,·,·,·
COc1ccc(NC(=O)C2CCCN(S(=O)(=O)c3ccc(Br)s3)C2)cc1 (configuration not stated),·,1%,-7%,·,·,·
CCOC(=O)CCN(c1ccccc1)S(=O)(=O)c1ccc2[nH]c(=O)ccc2c1,·,·,-5%,·,·,·
COc1ccc(NC(=O)c2cc3ccccc3o2)c(OC)c1,·,·,5.4µM*,·,·,·
Cc1ccc(NC(=O)CCNC(=O)c2ccccc2Cl)nc1,·,·,-1%,0%,10%,-1%
O=c1n(Cc2ccc(F)cc2)c2ccccc2c2nc(-c3ccccc3)nn12,·,6%,-13%,·,·,·
Oc1ccc(Br)cc1/C=N/N1CCN(Cc2ccccc2)CC1,2%,-18%,?,3%,3%,15%
Cc1cccc(C)c1-n1ncc(C(=O)N2CCN(c3ccccc3)CC2)c1C1CCN(C(=O)OC(C)(C)C)CC1,·,·,-1%,·,·,·
Cc1ccc(NC(=O)Cn2nc(-c3ccccc3)nc(Cc3ccccc3)c2=O)cc1,·,·,2%,·,·,·
CCc1ccccc1NC(=O)N1CCCn2nc(C)cc21,·,-8%,0%,·,·,·
Cc1cc(Cl)ccc1Oc1ncc(-c2ccc(Cl)cc2)cn1,0%,-24%,-16%,-5%,-7%,-6%
O=C(c1cc2ccccc2oc1=O)N(Cc1cccs1)C1CCS(=O)(=O)C1 (configuration not stated),-1%,17%,19µM*,?,18µM*,30%
CCN(CC)c1ccc(N=Cc2cc(Br)ccc2O)cc1,-3%,-17%,9.5µM*,-6%,-7%,-1%
SMILES,Luc counter,SMN2 splice up,FLuc counter,Rab9 promoter act,ELG1 genotoxic,NPC1 promoter act
O=C(Cn1ncc2c(Cl)cccc21)NCc1cccc(Br)c1,·,·,4.8µM*,·,·,·
Cc1ccc(OC(=O)COc2ccccc2C)c(-n2nc3ccccc3n2)c1,-11%,11µM*,4.8µM*,?,?,?
CCc1ccc2oc(-c3cc(N)ccc3O)nc2c1,-28%,25µM*,0.34µM*,4.5µM*,22%,3.2µM*
CCC(=O)Nc1ccc(NC(=O)c2ccccn2)cn1,-18%,14µM*,11µM*,0.63µM*,2.5µM*,1.3µM*
CCCN(CC(=O)Nc1cc(Cl)ccc1Cl)C(=O)CN1C(=O)C2CCCCC2C1=O (configuration not stated),·,·,-1%,-5%,-9%,0%
Cc1cccc(NC(=O)COc2ccc3oc4c(c3c2)CCCC4)n1,-5%,3%,?,-4%,27%,16%
CC(=O)N1CC=CC1(C)C(=O)NCC1CC1 (configuration not stated),-6%,11µM*,·,·,·,·
CCOc1ccc(C(=O)N2CCC(c3ccncc3)CC2)cc1,·,·,1%,·,·,·
CC(=O)Nc1ccc(-c2csc(N/N=C(/C)c3ccccc3)n2)cc1,·,·,21µM*,10%,-11%,24%
CCOC(=O)N/N=C/c1cn(CCCOc2ccc(C)cc2)c2ccccc12,-2%,-70%,-3%,?,-1%,1.8µM*
COc1ccc(/C=C/C(=O)Nc2ccc(OC)cc2[N+](=O)[O-])cc1,0%,2%,-3%,1%,5%,-3%
CCCCCC(=O)Nc1ccc(-c2csc(N)n2)cc1,·,·,17µM*,?,?,4%
Cc1oc(C(=O)O)cc1COc1ccc2c3c(c(=O)oc2c1)CCC3,0%,-1%,?,4%,?,12%
CCC(C)NC(=S)Nc1ccccc1 (configuration not stated),·,·,6%,-6%,-4%,1%
CN(C)S(=O)(=O)c1ccc(C(=O)NCCOc2ccc(F)cc2)cc1,-5%,20%,?,?,13µM*,26%
N#CCCN/N=C(/Cc1nc2ccccc2[nH]1)c1ccc(Cl)cc1,-2%,14µM*,27µM*,?,?,24%
COc1ccc(N=NC2=C(O)CC(C)(C)CC2=O)cc1,-9%,?,13µM*,16%,?,3.5µM*
Cc1cc(C)n(C(=O)CNC(=O)Cc2ccccc2)n1,4%,7%,-2%,3%,9%,0%
COc1cccc(NC(=O)Nc2ccc3nc(N4CCN(C)CC4)cc(C)c3c2)c1,·,·,12µM*,·,·,·
COc1ccc(CNC(=O)c2cccnc2Sc2ccc(Cl)cc2)cc1,2%,-8%,-1%,3%,1%,-1%
CC(=O)Nc1cccc(-c2csc(NCc3ccccc3)n2)c1,0%,·,21µM*,-3%,2%,-3%
CCCn1c(/C=C/c2cc[n+](C)cc2)nc2ccccc21,·,·,-1%,-2%,-2%,-5%
CC(C)Cc1cc(C(=O)Nc2ccc3c(c2)OCO3)no1,-6%,16µM*,5.4µM*,3.2µM*,4.6µM*,3.2µM*
